The values that follow come from the supplement of paper PMC10127200.

Counter-ions that a name gives are not always drawn.

For the assay, the system named is 786-O. Briefly: Euclidean distance of Cell Painting phenotypic profile (signed KS, 77 features) to DMSO centroid (dimensionless distance); 5 or 10 uM (library dependent); higher = stronger phenotypic change vs DMSO (phenoactivity). Particulars: 48 h. Put shortly:
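At 10 or 5 uM, as set by the library, and 0.1% DMSO final, compounds were applied for 48 h to five cancer lines and one healthy fibroblast line. Stained cells were imaged confocally at 20X in 9 fields per well, and Harmony extracted 77 features scored as signed Kolmogorov-Smirnov statistics against vehicle wells on the same plate. Profiles underwent plate-position correction, correlation weighting and replicate averaging at the top dose. Phenoactivity is the Euclidean distance from each such profile to the median vehicle profile.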
Turning to `C#C[C@]1(O)CC[C@H]2[C@@H]3CCc4cc(OC)ccc4[C@H]3CC[C@@]21C` [Mestranol], the Euclidean distance was determined as 1.12.

`CCCC1CC(C(=O)NC(C(C)Cl)C2OC(SC)C(O)C(O)C2O)N(C)C1` (stereo not drawn) [Clindamycin alcoholate] came in with an Euclidean distance of 1.37.

Consider `Nc1nc(=O)c2nc(CNc3ccc(C(=O)N[C@@H](CCC(=O)O)C(=O)O)cc3)cnc2[nH]1` [Folic acid], for which the Euclidean distance amounted to 1.19.

`Cc1ccc(NCCCc2ccccc2)c(N)c1` returned an Euclidean distance of 0.637.

In turn, `COC(=O)N[C@H](C(=O)N1CCC[C@H]1c1nc(-c2ccc3c(c2)O[C@@H](c2ccccc2)n2c-3cc3cc(-c4c[nH]c([C@@H]5CCCN5C(=O)[C@@H](NC(=O)OC)C(C)C)n4)ccc32)c[nH]1)C(C)C` [Elbasvir] registered an Euclidean distance of 2.17.

Consider `O=c1ccn([C@@H]2O[C@H](COP(=O)(O)OP(=O)(O)OP(=O)(O)OP(=O)(O)OC[C@H]3O[C@@H](n4ccc(=O)[nH]c4=O)[C@H](O)[C@@H]3O)[C@@H](O)[C@H]2O)c(=O)[nH]1` [Diquafosol Tetrasodium], for which the Euclidean distance stood at 0.977.

For the compound `O=C1Nc2ccccc2C1=O` [Isatin], the Euclidean distance amounted to 0.739.

On to `CC1(C)NC(=O)N(c2ccc([N+](=O)[O-])c(C(F)(F)F)c2)C1=O` [Nilutamide], for which the Euclidean distance stood at 0.81.

Consider `CC12CCC(CC1=O)C2(C)C` (stereo not drawn) [Camphor], for which the Euclidean distance was 0.669.

In turn, `CCCCc1nc(Cl)c(CO)n1Cc1ccc(-c2ccccc2-c2nnn[nH]2)cc1` [Losartan Potassium (DuP 753)] gave an Euclidean distance of 0.807.

`C[C@@H]1C[C@H]2[C@@H]3CCC4=CC(=O)C=C[C@]4(C)[C@@]3(F)[C@@H](O)C[C@]2(C)[C@@]1(O)C(=O)CO` [Dexamethasone (DHAP)] gave an Euclidean distance of 1.45.

In turn, `O=C(NC1CCOCC1)c1ccc(-c2cc(-c3c[nH]nc3-c3ccccn3)ccn2)cc1` came in with an Euclidean distance of 1.22.

`COC(=O)Nc1nc2cc(Sc3ccccc3)ccc2[nH]1` [Fenbendazole] gave an Euclidean distance of 2.61.

Take `CS(=O)(=O)c1ccc(-c2cnc(N)c(C(=O)Nc3ccccc3)n2)cc1`: the Euclidean distance is 0.811.

With `CC(C)(Oc1ccc(C(=O)c2ccc(Cl)cc2)cc1)C(=O)O` [Fenofibric acid], the Euclidean distance turned out to be 0.559.

On to `Cc1[nH]c(/C=C2\C(=O)Nc3ccccc32)c(C)c1CCC(=O)O` [TSU-68 (SU6668. Orantinib)], for which the Euclidean distance stood at 0.704.

In the case of `CNC[C@H](O)c1cccc(O)c1` [Phenylephrine HCl], the Euclidean distance stood at 1.46.

In the case of `CCCCCOc1ccccc1/C(=C\SC)n1ccnc1` [Neticonazole Hydrochloride], the Euclidean distance amounted to 1.28.

`NC[C@H](O)c1ccc(O)c(O)c1` [Noradrenaline bitartrate monohydrate]: the Euclidean distance came out at 1.19.

Consider `CC(C)(O)c1ccccc1CC[C@@H](SCC1(CC(=O)O)CC1)c1cccc(/C=C/c2ccc3ccc(Cl)cc3n2)c1` [Montelukast Sodium], for which the Euclidean distance worked out at 0.941.

For `CN1CCN(CCOc2cc(OC3CCOCC3)c3c(Nc4c(Cl)ccc5c4OCO5)ncnc3c2)CC1` [Saracatinib (AZD0530)], the Euclidean distance was 3.22.

With `O=C(Nc1cccnc1)N1CCC(Cc2cccc(Oc3ccc(C(F)(F)F)cn3)c2)CC1`, the Euclidean distance was found to be 0.844.

For the compound `Nc1nc(NC2CC2)c2ncn([C@H]3C=C[C@@H](CO)C3)c2n1` [Abacavir], the Euclidean distance was found to be 1.46.

The compound `C=C1/C(=C\C=C2/CCC[C@]3(C)[C@@H]([C@H](C)/C=C/[C@H](C)C(C)C)CC[C@@H]23)C[C@@H](O)C[C@@H]1O` [Doxercalciferol] had an Euclidean distance of 2.73.

Compound `C=C1CC/C=C(/C)CC[C@@H]2[C@@H]1CC2(C)C` [Œ≤-Caryophyllene] came in with an Euclidean distance of 1.02.

`NCc1ccc(S(N)(=O)=O)cc1` [Mafenide Acetate] showed an Euclidean distance of 0.874.

`Nc1nc(F)nc2c1ncn2[C@@H]1O[C@H](COP(=O)(O)O)[C@@H](O)[C@@H]1O` [Fludarabine Phosphate] came in with an Euclidean distance of 2.13.

`CCOC(=O)N1CCC(=C2c3ccc(Cl)cc3CCc3cccnc32)CC1` [Loratadine]: the Euclidean distance turned out to be 1.17.

`COc1ccc2c(c1)c(CC(=O)O)c(C)n2C(=O)c1ccc(Cl)cc1` [Indomethacin]: the Euclidean distance came to 1.44.

In the case of `NC(=O)N1c2ccccc2CC(=O)c2ccccc21` [Oxcarbazepine], the Euclidean distance amounted to 2.18.

`CC(C)CCCC(C)N` (stereo not drawn) [Octodrine (2-Amino-6-methylheptan)] gave an Euclidean distance of 1.17.

Compound `CN(C)C(=O)COC(=O)Cc1ccc(OC(=O)c2ccc(NC(=N)N)cc2)cc1` [Camostat Mesilate] displayed an Euclidean distance of 1.16.

Compound `C[C@]12CC[C@@H]3c4ccc(O)cc4CC[C@H]3[C@@H]1CCC2=O` [Estrone] had an Euclidean distance of 0.82.
